FBPA Giardia inh: Giardia lamblia aldolase inhibition; purified Giardia FBPA; AID 2451; 290,000 tested, 0.71% active; A8B2U2; Potency, µM (series often up to 59.6 µM), actives largely listed as inhibitors; further: nearly all actives have a fitted effect of over 55% in size
Target sequence (A8B2U2 whole entry, looked up): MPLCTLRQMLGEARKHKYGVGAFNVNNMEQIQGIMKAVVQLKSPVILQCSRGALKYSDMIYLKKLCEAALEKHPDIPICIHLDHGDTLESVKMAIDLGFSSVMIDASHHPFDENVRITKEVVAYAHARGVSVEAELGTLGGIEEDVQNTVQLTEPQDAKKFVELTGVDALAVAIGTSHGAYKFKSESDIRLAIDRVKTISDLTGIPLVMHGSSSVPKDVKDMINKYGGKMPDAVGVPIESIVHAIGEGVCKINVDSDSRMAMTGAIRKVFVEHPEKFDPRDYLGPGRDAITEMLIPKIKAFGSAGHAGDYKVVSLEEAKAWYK
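Giardia FBPA (40 nM reagent) was preincubated 10 min at RT with compound (up to 57.5 uM final), then substrate plus GAPDH/TPI/NAD/arsenate coupling system with diaphorase/resazurin was added; resorufin fluorescence (525/598 nm) was read after 20 min.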
Pf growth 96h: P. falciparum growth inhibition at 96 hours | Potency, µM (titrated, usually from 28.7 µM), usual class: inhibitors | P. falciparum luciferase reporter growth, 96 h | 320,000 tested, 6.9% active
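Compounds incubated with erythrocytes infected by luciferase-expressing P. falciparum (2% hematocrit, 0.05% parasitemia final) for 96 hours, 37 C in 5% CO2. Growth inhibition scored as decreased luciferase luminescence.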
Pf growth 48h: inhibits P. falciparum growth in the first generation, 48 h; Potency, µM (series often up to 28.7 µM), actives largely listed as inhibitors; P. falciparum luciferase growth in erythrocytes, 48 h; 310,000 tested, 5.9% active
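Firefly luciferase activity from engineered P. falciparum reports growth; inhibitors lower the luminescent signal. Cultures contained 2% hematocrit erythrocytes at 0.1% final parasitemia.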
Sm TGR inh: inhibitors of Schistosoma mansoni thioredoxin glutathione reductase | purified TGR, DTNB reduction, TNB absorbance 405 nm | Q962Y6 | 360,000 tested, 3% active | Potency, µM (series often up to 114 µM), usual class: inhibitors; further: nearly all actives have a fitted effect of over 60% in size
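Kinetic colorimetric format: TGR-catalysed, NADPH-driven DTNB reduction monitored via TNB absorbance. Enzyme dispensed at 20 nM; compound exposure 15 min at room temperature before reaction start.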
HCMV inh: blocks human cytomegalovirus replication; HFF cells, HCMV-luciferase reporter, 72 h; hits give low values; activity change, negative = inhibition, % at 57.5 µM; 410,000 tested, 4.5% active; in the data active means activity change below about -60%; inconclusive means no clear call, values can overlap the other calls; inactive means above about -39%
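After 16 h attachment at 37C, HFF cells received test compound and HCMV-luciferase (1 PFU/cell); reporter luminescence read 72 h later, data normalized against buffer-only and known inhibitor Salinomycin.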
Hits are given with their value; [ ] = remark or other dose. Shown are actives, neighbours in structure and some others; about 14% of the full set was active somewhere. Unless noted, the call rests on the fitted dose curve; in most records, active means well fitted curve in the direction sought with a large enough effect; inconclusive means small, poorly fitted or top-dose-only effect, or another doubt; inactive means no such curve, though single readings can be large; an effect the other way counts as inactive or inconclusive.

Results for CCC(CC)NC(=O)c1oc2ccccc2c1COc1ccccc1 ?
FBPA Giardia inh: inactive; Pf growth 96h: 4.1µM; Pf growth 48h: 6.6µM; Sm TGR inh: inactive; HCMV inh: inactive

What do the screens show for `CC(C)c1cc(C(=O)N2CCN(C(c3ccccc3)c3ccccc3)CC2)no1`?
FBPA Giardia inh: inactive; Pf growth 48h: 9.3µM; Sm TGR inh: inactive; HCMV inh: inactive

Results for CC1(C)OC(=O)C2=C(CC(CCc3ccccc3)OC2c2cccc(C(F)(F)F)c2)O1 (centres undefined) ?
HCMV inh: inactive

Results for Cc1cccc(C)c1NC(=O)CNC(=O)C1CC(=O)N(Cc2ccccc2)C1 (centres undefined) ?
Pf growth 96h: inactive; Pf growth 48h: inactive; Sm TGR inh: inactive; HCMV inh: inactive

What do the screens show for `O=C(NCCCNC(=O)c1cnccn1)c1ccc(Cl)cc1`?
FBPA Giardia inh: inactive; Pf growth 96h: inactive; Pf growth 48h: inactive; Sm TGR inh: inactive; HCMV inh: inactive

Results for Cc1ccc(CN2CC=CCS2(=O)=O)cc1 ?
HCMV inh: inactive

How did CC(C)c1ccc(NC2CCCN(C(=O)CCN3CCCCC3=O)C2)cc1 (centres undefined) do in these assays?
Pf growth 96h: inconclusive; Pf growth 48h: inactive; Sm TGR inh: inactive; HCMV inh: inactive

What do the screens show for `Oc1ccc(CN2CCN(c3ccccc3)CC2)c2cccnc12`?
FBPA Giardia inh: inactive; Pf growth 96h: inactive; Pf growth 48h: 7.4µM; Sm TGR inh: 1.4µM

Results for CC(=O)O[C@H]1C[C@@]2(C)[C@@H](C[C@@H](O)[C@H]3[C@@]4(C)CC[C@@H](O)[C@@H](C)[C@@H]4CC[C@@]32C)/C1=C(\CCC=C(C)C)C(=O)O ?
Pf growth 96h: inconclusive; Pf growth 48h: 12µM; Sm TGR inh: inconclusive; HCMV inh: inactive

Results for CCN(C(=O)Cn1nnc2sc3c(c2c1=O)CCC(C(C)(C)C)C3)c1cccc(C)c1 (centres undefined) ?
Sm TGR inh: inactive; HCMV inh: inactive

Results for CS(=O)(=O)N1N=C(c2ccco2)CC1c1ccc(Br)cc1 (centres undefined) ?
FBPA Giardia inh: inactive; Pf growth 96h: inactive; Pf growth 48h: inactive; Sm TGR inh: inconclusive; HCMV inh: inactive

Results for Cc1cc(NC(=O)OC(C)(C)C)c(-n2nnnc2C(C(=O)c2ccccc2)N2CCOCC2)cc1C (centres undefined) ?
HCMV inh: inactive

Results for Cc1cc(/C=C2\C(=O)NC(=O)N(Cc3ccco3)C2=O)c(C)n1-c1ccc(C(=O)O)cc1 ?
FBPA Giardia inh: inactive; Pf growth 96h: inactive; Pf growth 48h: inactive; Sm TGR inh: inconclusive; HCMV inh: inactive

How did COc1ccc(CNC(=O)CS(=O)Cc2nc(-c3ccc(C)cc3)oc2C)cc1 (centres undefined) do in these assays?
FBPA Giardia inh: inactive; Pf growth 96h: 7.4µM; Sm TGR inh: 50µM; HCMV inh: inactive

What do the screens show for `Cc1cc(C)c2nc(NNC(=O)c3ccc(S(=O)(=O)N4CCc5ccccc5C4)cc3)sc2c1`?
FBPA Giardia inh: inconclusive; Pf growth 96h: 3.7µM; Pf growth 48h: 2.3µM; Sm TGR inh: inactive; HCMV inh: -97

What do the screens show for `COc1cccc(-n2c(SC)nnc2-c2c[nH]c3ccccc23)c1`?
FBPA Giardia inh: inactive; Pf growth 96h: 4.7µM; Sm TGR inh: inactive; HCMV inh: inactive

How did O=C(N/N=C/c1cccc([N+](=O)[O-])c1)c1cc(-c2ccccc2)nc2ccccc12 do in these assays?
FBPA Giardia inh: inactive; Pf growth 96h: inconclusive; Pf growth 48h: inactive; Sm TGR inh: inactive; HCMV inh: inactive

Results for O=C(CSc1c2c(nc3cc(Cl)ccc13)CCCC2)NCc1ccccc1Cl ?
Sm TGR inh: inactive; HCMV inh: -80

Results for CCc1ccc(NC(=O)[C@H](C)NC(=O)C2CCN(C(=O)[C@@H](NC(=O)OC(C)(C)C)C(C)C)CC2)cc1 ?
FBPA Giardia inh: inactive; Pf growth 96h: inconclusive; Pf growth 48h: inconclusive; Sm TGR inh: inactive; HCMV inh: -70.7

How did O=C(c1ccco1)N1CCN(c2ncnc3scc(-c4ccccc4)c23)CC1 do in these assays?
FBPA Giardia inh: inactive; Pf growth 96h: inactive; Sm TGR inh: inactive; HCMV inh: inactive

How did COc1cccc(C(=O)N2CCN(Cc3cc(Br)ccc3OC)CC2)c1 do in these assays?
FBPA Giardia inh: inactive; Pf growth 96h: inconclusive; Pf growth 48h: inactive; Sm TGR inh: inactive; HCMV inh: inactive

What do the screens show for `N#Cc1ccc(CSc2nnc(NC(=O)CCc3nc4ccccc4c(=O)[nH]3)s2)cc1`?
Pf growth 96h: inactive; Pf growth 48h: inconclusive; Sm TGR inh: inactive; HCMV inh: inactive

Results for CNC(=S)NNC(=O)c1sc2cc(C(F)(F)F)cnc2c1-c1cccnc1 ?
FBPA Giardia inh: inactive; Pf growth 96h: inconclusive; Pf growth 48h: inconclusive; Sm TGR inh: inactive; HCMV inh: inactive

What do the screens show for `CC(=O)Cn1c(CN2CCCCC2)nc2ccccc2c1=O`?
FBPA Giardia inh: inactive; Pf growth 96h: inactive; Pf growth 48h: 10.4µM; Sm TGR inh: inactive; HCMV inh: inactive

Results for COc1ccc(-n2nc(C(=O)NCC(=O)NCc3ccccc3OC)c3ccccc3c2=O)c(OC)c1 ?
FBPA Giardia inh: inactive; Pf growth 96h: inconclusive; Pf growth 48h: inconclusive; Sm TGR inh: inactive; HCMV inh: inactive

Results for C#CCNC(=O)C1=C[C@@H](c2cn(C(C)=O)c3ccccc23)C[C@@H](OCCCCO)O1 ?
FBPA Giardia inh: inactive; Pf growth 96h: inconclusive; Pf growth 48h: inconclusive; Sm TGR inh: 39.8µM; HCMV inh: inactive

What do the screens show for `O=C(O)Cn1nc(-c2ccc(Cl)cc2)ccc1=O`?
FBPA Giardia inh: inactive; Pf growth 96h: 13.1µM; Pf growth 48h: inactive[0.00184 µM]; Sm TGR inh: inactive; HCMV inh: inactive

How did COc1ccc(C(=O)/C=C/c2cc(OC)c(O)c(OC)c2)c(F)c1 do in these assays?
FBPA Giardia inh: inconclusive; Pf growth 96h: inconclusive; Pf growth 48h: inactive; Sm TGR inh: 50µM; HCMV inh: -96

What do the screens show for `COCCn1nnnc1CN(Cc1cccnc1)Cc1cc2cc(OC)ccc2[nH]c1=O`?
FBPA Giardia inh: inactive; Pf growth 48h: inactive; Sm TGR inh: inactive; HCMV inh: inconclusive

What do the screens show for `CCOC(=O)CSC1=Nc2ccccc2C2=NC(CCC(=O)NCc3ccccc3)C(=O)N12` (centres undefined)?
Sm TGR inh: inactive; HCMV inh: inactive

Results for COC(=O)c1ccc(C2NC(=O)CCC2[N+](=O)[O-])cc1 (centres undefined) ?
FBPA Giardia inh: inactive; Pf growth 96h: inactive; Pf growth 48h: inactive; Sm TGR inh: inactive; HCMV inh: inactive

How did COc1ccc(NC(=O)CSc2nc3ccccc3n2CC(=O)NCc2ccc(F)cc2)cc1 do in these assays?
Sm TGR inh: inactive; HCMV inh: inactive
